From ChEMBL document CHEMBL3988442, “University of Dundee, Small-Polar-MMV Screening Library” (2021)
For part of these data: Measured potencies and affinities stand elsewhere.

Tests used:
Set-up in all cases: scale not given: direction of the effect not stated beside the values
[1] = molecular target: Protein translocase subunit SecA (Escherichia coli (strain K12)) (UniProt P10408); assay: Assay to Identify E. coli SecA ATPase Inhibitors; assay type: functional; conditions: 30 µM
[2] = molecular target: T1, Ubiquitin-activating enzyme e1, putative (Leishmania donovani (strain BPK282A1)) (UniProt E9BSI1); assay: Leishmania donovani Ubiquitin Activating Enzyme (LdE1); assay type: functional; conditions: 30 µM
T1 sequence (whole entry): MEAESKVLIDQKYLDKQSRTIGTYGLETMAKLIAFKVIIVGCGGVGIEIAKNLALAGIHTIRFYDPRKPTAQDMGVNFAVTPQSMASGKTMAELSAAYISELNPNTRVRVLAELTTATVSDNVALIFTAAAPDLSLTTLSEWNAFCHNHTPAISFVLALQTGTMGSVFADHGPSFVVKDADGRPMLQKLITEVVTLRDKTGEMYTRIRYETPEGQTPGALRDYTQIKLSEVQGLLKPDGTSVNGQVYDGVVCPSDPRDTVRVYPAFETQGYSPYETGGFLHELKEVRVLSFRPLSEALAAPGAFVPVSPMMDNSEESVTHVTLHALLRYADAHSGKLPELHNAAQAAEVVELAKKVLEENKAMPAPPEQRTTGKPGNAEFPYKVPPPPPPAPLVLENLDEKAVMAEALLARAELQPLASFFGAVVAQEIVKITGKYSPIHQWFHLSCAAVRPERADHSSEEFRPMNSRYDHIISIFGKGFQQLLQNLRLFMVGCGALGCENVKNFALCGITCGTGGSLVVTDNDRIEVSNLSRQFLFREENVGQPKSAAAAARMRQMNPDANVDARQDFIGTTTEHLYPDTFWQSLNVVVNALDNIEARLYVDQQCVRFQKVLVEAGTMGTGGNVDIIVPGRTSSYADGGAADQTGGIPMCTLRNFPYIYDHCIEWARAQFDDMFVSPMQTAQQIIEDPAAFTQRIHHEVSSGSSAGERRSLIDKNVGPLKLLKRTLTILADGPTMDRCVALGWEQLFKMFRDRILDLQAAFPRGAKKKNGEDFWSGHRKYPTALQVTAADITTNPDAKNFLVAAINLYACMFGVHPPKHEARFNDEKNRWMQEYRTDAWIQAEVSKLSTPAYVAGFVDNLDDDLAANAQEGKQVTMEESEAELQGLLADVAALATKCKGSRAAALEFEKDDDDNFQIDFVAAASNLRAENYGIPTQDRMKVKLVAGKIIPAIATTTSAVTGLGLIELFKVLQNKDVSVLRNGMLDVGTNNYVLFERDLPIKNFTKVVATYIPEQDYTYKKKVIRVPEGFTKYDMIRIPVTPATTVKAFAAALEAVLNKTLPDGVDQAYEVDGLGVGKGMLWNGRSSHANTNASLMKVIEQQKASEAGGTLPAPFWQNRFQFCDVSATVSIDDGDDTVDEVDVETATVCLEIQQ

[3] = molecular target: Sialic acid-binding Ig-like lectin 9 (Homo sapiens) (UniProt Q9Y336); assay: Hs-Siglec9 ALPHAscreen SOP 20170721; conditions: 10 µM
Trypanosoma cruzi = assay: Trypanosoma cruzi phosphomannomutase and mannose-1-phosphate guanylyltransferase assay; assay type: functional; conditions: 10 µM
[4] = molecular target: T2, Arginase-2, mitochondrial (Homo sapiens) (UniProt P78540); assay: in vitro enzyme assay to detect the production of urea directly proportional to the activity of Arginase II; assay type: functional; conditions: 33.3 µM; note: in the data most compounds retested in dose-response had high values
T2 sequence (whole entry): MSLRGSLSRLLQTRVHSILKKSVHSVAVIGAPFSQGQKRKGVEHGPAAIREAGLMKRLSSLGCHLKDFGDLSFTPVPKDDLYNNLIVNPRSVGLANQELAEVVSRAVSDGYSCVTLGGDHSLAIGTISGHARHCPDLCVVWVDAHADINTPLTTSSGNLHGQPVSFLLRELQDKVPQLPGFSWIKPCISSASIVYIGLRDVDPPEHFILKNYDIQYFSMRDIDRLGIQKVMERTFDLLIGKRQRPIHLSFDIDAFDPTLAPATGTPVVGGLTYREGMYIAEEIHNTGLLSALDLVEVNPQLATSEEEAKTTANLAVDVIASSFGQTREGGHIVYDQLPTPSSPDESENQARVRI

[5] = molecular target: T3, Proteasome subunit beta (Trypanosoma cruzi) (UniProt O96673); assay: Trypanosoma cruzi proteasome chymotrypsin-like activity (TcProtChymo) assay.; note: in the data most compounds retested in dose-response had high values; assay type: functional; conditions: 9.37 µM
T3 sequence (whole entry): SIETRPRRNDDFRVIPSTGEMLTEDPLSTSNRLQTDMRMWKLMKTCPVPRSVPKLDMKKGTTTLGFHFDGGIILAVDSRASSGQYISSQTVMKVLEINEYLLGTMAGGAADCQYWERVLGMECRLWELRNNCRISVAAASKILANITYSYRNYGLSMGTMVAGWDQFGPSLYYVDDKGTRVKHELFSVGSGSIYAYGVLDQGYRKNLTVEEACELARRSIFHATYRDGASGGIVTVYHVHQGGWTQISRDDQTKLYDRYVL

Homo sapiens = organism: Homo sapiens; assay: To identify inhibition of the IFN signalling (Jak-Stat) pathway via expression of an eGFP reporter gene under the control of an IFN-stimulated response element (ISRE) containing MxA promoter.; assay type: functional; conditions: 30 µM
[6] = molecular target: T4, Tyrosyl-tRNA synthetase, putative (Trypanosoma cruzi (strain CL Brener)) (UniProt Q4DSP6); assay: Trypanosoma cruzi tyrosyl tRNA synthetase (TcYRS) _High Tyrosine SOP; assay type: functional; conditions: 30 µM; note: in the data most compounds retested in dose-response had high values
T4 sequence (whole entry): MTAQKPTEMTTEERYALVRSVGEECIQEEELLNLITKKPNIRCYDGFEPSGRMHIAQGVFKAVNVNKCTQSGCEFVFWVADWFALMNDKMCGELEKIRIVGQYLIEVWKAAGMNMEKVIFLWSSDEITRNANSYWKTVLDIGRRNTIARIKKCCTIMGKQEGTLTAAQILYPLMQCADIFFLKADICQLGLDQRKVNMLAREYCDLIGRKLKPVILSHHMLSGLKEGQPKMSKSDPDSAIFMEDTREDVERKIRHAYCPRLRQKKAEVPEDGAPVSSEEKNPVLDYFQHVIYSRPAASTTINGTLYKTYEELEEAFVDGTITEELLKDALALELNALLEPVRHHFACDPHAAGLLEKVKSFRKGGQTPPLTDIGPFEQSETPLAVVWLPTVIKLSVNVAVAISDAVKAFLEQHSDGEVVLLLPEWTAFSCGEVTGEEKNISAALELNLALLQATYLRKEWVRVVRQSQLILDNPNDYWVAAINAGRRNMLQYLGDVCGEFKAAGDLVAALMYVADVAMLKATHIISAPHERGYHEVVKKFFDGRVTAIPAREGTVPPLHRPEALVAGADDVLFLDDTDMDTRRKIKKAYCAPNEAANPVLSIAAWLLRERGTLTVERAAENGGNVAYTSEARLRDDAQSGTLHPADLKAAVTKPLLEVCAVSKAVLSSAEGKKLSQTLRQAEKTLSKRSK

[7] = molecular target: T4, Tyrosyl-tRNA synthetase, putative (Trypanosoma cruzi (strain CL Brener)); assay: Trypanosoma cruzi tyrosyl tRNA synthetase (TcYRS) SOP; assay type: functional; conditions: 30 µM
[8] = molecular target: Chromo domain-containing protein 1 (Saccharomyces cerevisiae (strain ATCC 204508 / S288c) (Baker's yeast)) (UniProt P32657); assay: ScCHD-1 Enzyme Inhibition Assay; assay type: functional; conditions: 30 µM; note: in the data most compounds retested in dose-response had high values
Sequence of Chromo domain-containing protein 1 (Saccharomyces cerevisiae (strain ATCC 204508 / S288c) (Baker's yeast)) (P32657 whole entry, the tested form may be a part): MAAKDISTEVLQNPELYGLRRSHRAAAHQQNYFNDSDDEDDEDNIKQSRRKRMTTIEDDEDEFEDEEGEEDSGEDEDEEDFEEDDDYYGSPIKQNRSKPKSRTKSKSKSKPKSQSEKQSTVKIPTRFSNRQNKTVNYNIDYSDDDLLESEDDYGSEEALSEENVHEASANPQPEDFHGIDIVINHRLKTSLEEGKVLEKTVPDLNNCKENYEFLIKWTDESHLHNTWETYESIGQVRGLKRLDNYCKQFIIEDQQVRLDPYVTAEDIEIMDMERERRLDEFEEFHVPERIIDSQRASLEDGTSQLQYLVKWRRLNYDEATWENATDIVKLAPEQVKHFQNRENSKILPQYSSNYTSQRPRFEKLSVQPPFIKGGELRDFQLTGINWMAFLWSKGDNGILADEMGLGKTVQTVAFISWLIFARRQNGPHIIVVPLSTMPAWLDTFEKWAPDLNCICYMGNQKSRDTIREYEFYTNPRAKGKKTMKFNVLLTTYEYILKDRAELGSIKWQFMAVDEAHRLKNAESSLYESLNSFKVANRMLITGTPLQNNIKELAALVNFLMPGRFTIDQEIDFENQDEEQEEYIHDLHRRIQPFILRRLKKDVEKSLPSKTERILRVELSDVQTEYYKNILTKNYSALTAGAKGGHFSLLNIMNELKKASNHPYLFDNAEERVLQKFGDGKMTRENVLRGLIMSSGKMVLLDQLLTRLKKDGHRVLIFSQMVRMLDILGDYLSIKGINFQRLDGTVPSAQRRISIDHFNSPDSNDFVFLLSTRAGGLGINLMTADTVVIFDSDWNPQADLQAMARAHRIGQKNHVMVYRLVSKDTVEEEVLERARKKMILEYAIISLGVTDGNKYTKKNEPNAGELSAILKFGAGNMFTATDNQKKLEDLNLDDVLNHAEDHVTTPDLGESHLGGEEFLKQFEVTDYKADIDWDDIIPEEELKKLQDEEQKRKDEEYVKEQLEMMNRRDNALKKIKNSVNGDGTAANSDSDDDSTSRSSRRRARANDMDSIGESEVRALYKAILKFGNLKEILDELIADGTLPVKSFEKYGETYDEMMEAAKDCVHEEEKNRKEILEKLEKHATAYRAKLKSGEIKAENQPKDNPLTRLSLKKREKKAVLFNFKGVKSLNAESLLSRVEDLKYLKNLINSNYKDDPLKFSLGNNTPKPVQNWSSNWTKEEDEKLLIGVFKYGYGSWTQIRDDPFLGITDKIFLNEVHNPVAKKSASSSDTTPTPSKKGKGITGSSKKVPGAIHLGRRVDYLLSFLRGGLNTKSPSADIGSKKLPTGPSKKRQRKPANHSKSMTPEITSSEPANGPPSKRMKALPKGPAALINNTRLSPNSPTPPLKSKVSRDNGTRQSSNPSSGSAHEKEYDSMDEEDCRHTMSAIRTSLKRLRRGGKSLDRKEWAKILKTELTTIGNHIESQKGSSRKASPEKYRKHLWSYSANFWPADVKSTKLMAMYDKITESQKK

Sequence of Protein translocase subunit SecA (Escherichia coli (strain K12)) (P10408 whole entry): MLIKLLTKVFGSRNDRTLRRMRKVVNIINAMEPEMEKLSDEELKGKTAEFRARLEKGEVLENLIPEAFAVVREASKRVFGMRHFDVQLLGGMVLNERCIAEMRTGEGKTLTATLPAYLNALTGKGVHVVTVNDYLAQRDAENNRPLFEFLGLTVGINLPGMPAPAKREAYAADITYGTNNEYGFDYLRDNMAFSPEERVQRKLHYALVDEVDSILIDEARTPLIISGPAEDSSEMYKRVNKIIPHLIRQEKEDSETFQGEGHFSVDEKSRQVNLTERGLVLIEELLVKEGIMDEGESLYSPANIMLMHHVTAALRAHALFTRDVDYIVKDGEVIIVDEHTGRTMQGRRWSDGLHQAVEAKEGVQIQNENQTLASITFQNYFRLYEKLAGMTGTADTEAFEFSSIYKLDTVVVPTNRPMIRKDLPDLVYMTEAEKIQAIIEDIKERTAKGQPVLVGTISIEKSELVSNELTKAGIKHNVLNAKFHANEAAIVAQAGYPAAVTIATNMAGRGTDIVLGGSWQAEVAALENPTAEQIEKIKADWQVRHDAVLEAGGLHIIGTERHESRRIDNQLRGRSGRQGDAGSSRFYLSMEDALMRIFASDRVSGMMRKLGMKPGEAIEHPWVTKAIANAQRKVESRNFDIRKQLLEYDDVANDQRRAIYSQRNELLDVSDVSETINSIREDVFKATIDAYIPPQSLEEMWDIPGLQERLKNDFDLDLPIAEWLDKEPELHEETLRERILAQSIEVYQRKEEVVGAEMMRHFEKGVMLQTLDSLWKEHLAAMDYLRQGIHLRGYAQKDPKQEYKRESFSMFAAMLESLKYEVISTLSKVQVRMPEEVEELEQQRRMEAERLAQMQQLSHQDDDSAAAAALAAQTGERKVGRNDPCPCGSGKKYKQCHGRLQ
Sequence of Sialic acid-binding Ig-like lectin 9 (Homo sapiens) (Q9Y336 whole entry): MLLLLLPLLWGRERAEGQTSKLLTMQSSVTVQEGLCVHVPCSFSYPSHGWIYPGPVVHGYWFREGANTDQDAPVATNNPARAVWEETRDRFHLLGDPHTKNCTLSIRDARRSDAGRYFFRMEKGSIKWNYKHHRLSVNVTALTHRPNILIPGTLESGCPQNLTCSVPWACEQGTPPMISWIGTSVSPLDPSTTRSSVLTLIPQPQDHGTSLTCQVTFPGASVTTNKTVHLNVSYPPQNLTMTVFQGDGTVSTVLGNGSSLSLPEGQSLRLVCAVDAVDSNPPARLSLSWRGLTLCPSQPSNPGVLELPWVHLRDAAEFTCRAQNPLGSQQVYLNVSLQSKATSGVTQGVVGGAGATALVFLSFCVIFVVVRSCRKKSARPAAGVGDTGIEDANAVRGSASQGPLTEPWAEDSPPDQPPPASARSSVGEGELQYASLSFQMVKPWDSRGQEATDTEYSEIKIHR

Structure (SMILES) | Percent Effect [1] [%] | Percent Effect [2] [%] | Percent Effect [3] [%] | Percent Effect (Trypanosoma cruzi) [%] | Percent Effect [4] [%] | Percent Effect [5] [%] | Percent Effect (Homo sapiens) [%] | Percent Effect [6] [%] | Percent Effect [7] [%] | Percent Effect [8] [%]
CC(C)(N)C(=O)N1CCCC1c1cncc(Oc2ccc(F)cc2)n1 (stereo not given) | -4.32 | 17.3 | 10.6 | 0.789 | -0.443 | 1.31 | -1.85 | 6.35 | 15 | -24.2
Cn1cc(CNCC2Cn3nnc(-c4ccccc4)c3CO2)cn1 (stereo not given) | -4.8 | 6.49 | 9.99 | 4.97 | 13 | 4.68 | -2.48 | 2.63 | 10.3 | 19
CCN(CC1CCOC1)C(=O)Nc1ccc(OC)nc1 (stereo not given) | -0.796 | 17.9 | -22.4 | 2.35 | 2.46 | 18.2 | 15.6 | 2.39 | 22.9 | -7.72
CN1CCN(CC2CC2)C(=O)c2cnc(N3CCCCC3)nc21 | -6.28 | -45.3 | 3.74 | -1.41 | -3.99 | -4.83 | 19 | -2.63 | -5.13 | -2.64
O=C1NCc2ccc(NC(=O)C3CCCN3c3nccs3)cc21 (stereo not given) | 0.371 | -7.69 | 12.8 | 0.0939 | -1.23 | 1.96 | -7.22 | -0.478 | -6.02 | 105
Cc1csc2ncc(-c3ccnc(N4CCN(C)CC4)n3)c(=O)n12 | -1.31 | 0 | -2.78 | -3.21 | -0.444 | -0.933 | 0.181 | -3.68 | -10.3 | -10.1
CN(C)CCN1CCCC12CCN(C(=O)c1cccn1C)CC2 | -4.21 | -1.3 | 2.81 | 2.04 | -2.02 | 0.618 | -20.1 | -0.526 | -2.56 | 4.29
O=C(NCCn1ccnc1)N1CCCC1c1ccsc1 (stereo not given) | -1.45 | 10.3 | -12.8 | 8.73 | 1.64 | 17.7 | -7.37 | 6.22 | 20.5 | -4.56
O=C(NCc1ccccc1)[C@H]1C[C@@H]2CN(S(=O)(=O)C3CC3)C[C@H]1O2 | -3.6 | 1.3 | -4.1 | -3.99 | -1.22 | 14.4 | 14.4 | 3.68 | 7.69 | 1.77
COC[C@@H]1CC[C@H]2[C@H](CCN2S(=O)(=O)c2cccc(C)c2)O1 | -1.1 | 6.49 | -6.71 | -4.38 | 2.43 | 16.1 | -2.75 | 0.526 | 5.13 | -2.87
COc1ncccc1NC(=O)c1cccc(C)n1 | 3.56 | 15.4 | -4.18 | 1.41 | 2.05 | 4.18 | 7.05 | 9.09 | 25.3 | -8.29
c1cncc(N2CCOCC3(CCCN(c4nncs4)C3)C2)c1 (stereo not given) | -4.46 | -3.9 | -2.68 | -1.27 | -2.02 | 7.33 | 2.84 | 2.63 | 7.69 | 3.64
